The source of these data is PubChem BioAssay (NCI).

This is part of a sample that, as a whole, favours compounds with a hit. Of some 79,000 tested, about 15% had one in any assay. Unmarked numbers belong to inactive results. Active and inactive are the calls of the source. Cut-off read from the data, not from the text of the source: active = growth inhibition above about 70%; inactive = the rest.

The nature of assay [1]: NCI Yeast Anticancer Drug Screen. Data for the rad50 strain (AID 155).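 Note: 0% = growth of vehicle-only cultures of the same strain.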 Conditions: S. cerevisiae rad50 strain growth inhibition; at 50.0 µM; stronger effect = higher value. A digest of the protocol:
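Inhibition values express reduced yeast growth in compound-treated cultures relative to vehicle-treated controls.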

Assay [2] is described as follows: NCI Yeast Anticancer Drug Screen. Data for the mec2-1 strain (AID 157). Conditions: S. cerevisiae mec2-1 strain, at 50.0 µM, stronger effect = higher value. A digest of the protocol: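 Vehicle-treated cultures served as reference for growth inhibition of compound-exposed mec2-1 yeast.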
The nature of assay [3]: NCI Yeast Anticancer Drug Screen. Data for the sgs1 mgt1 strain (AID 161).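 Note: 0% = growth of cultures given vehicle only.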 The note with it: S. cerevisiae sgs1 mgt1 strain, at 50.0 µM, stronger effect = higher value. The method in brief: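 Read-out: growth inhibition vs vehicle controls. Cells: mutant yeast strain deficient in DNA damage repair.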
Assay [4] in a line: NCI Yeast Anticancer Drug Screen. Data for the cln2 rad14 strain (AID 165).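 Note: 0% = growth equal to vehicle treated cultures.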 The note with it: S. cerevisiae cln2 rad14 strain, at 50.0 µM, stronger effect = higher value. A digest of the protocol: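 Each compound was tested on cln2 rad14 yeast. Inhibition of growth was calculated against vehicle-exposed controls.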
The nature of assay [5]: NCI Yeast Anticancer Drug Screen. Data for the bub3 strain (AID 167). The note with it: S. cerevisiae bub3 mutant strain, at 50.0 µM, stronger effect = higher value. A digest of the protocol: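 Steps: expose the mutant yeast strain to compound; grow alongside vehicle-treated cultures; measure growth; express inhibition against the vehicle cultures.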
A short description of assay [6]: NCI Yeast Anticancer Drug Screen. Data for the mlh1 rad18 strain (AID 175). Conditions: S. cerevisiae mlh1 rad18 strain growth inhibition; at 50.0 µM; stronger effect = higher value. The method in brief: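 Vehicle-treated cultures served as the reference for growth inhibition in a yeast strain carrying DNA damage repair alterations exposed to each compound.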

With `COc1ccc(NC(=O)Nc2cccc(Cl)c2C)c(OC)c1`, the growth inhibition is -0.9% in assay [1]; 9.3% in assay [2]; 32.8% in assay [3]; -3.15% in assay [4]; 9.85% in assay [5]; 5.6% in assay [6].

Turning to `O=C1CCN2C=CC=CC2=N1`, the growth inhibition in assay [1] was -14.6%; in assay [2] it was -8.6%; in assay [3], 2.15%; in assay [4] it was -26.6%; in assay [5], -19%; in assay [6], 6.95%.

As to `Cc1ccc(S(=O)(=O)Cc2c(C)cc(C)cc2C)cc1`, the growth inhibition is 12.3% in assay [1]; 3.8% in assay [2]; -2.25% in assay [3]; -30.9% in assay [4]; -10.6% in assay [5]; 1.15% in assay [6].

Take `CCCCN=C1NC(N)=NC(C)(C)N1`: the growth inhibition in assay [1] is -0.1%; in assay [2] it was -0.35%; in assay [3], -0.75%; in assay [4], -37.5%; in assay [5], -13.3%; in assay [6] it was -18.9%.

Turning to `CNC1C(CO)OC(OC)C1O` (configuration not stated), the growth inhibition in assay [1] was 10.8%; in assay [2], 12%; in assay [3], 7.1%; in assay [4], 8%; in assay [5] it was 1.2%; in assay [6], -2.85%.

For the compound `O=C(O)c1cc(C(=O)Nc2cccc3ccccc23)c(C(=O)O)cc1C(=O)Nc1cccc2ccccc12`, the growth inhibition in assay [1] was 14.6%; in assay [2] it was 24.1%; in assay [3], 17.6%; in assay [4], -5.4%; in assay [5], 6.4%; in assay [6], 22.8%.

Regarding `CCOc1ccc(Nc2nc(C(Cl)(Cl)Cl)cc(C(Cl)(Cl)Cl)n2)cc1CN(CC)CC`, the growth inhibition in assay [1] is 98.2% (active); in assay [2], 99.1% (active); in assay [3], 99% (active); in assay [4], 98.1% (active); in assay [5] it was 98% (active); in assay [6], 98.8% (active).

Regarding `CC(=O)OC(C)c1cc2c(s1)C(=O)c1scc(C(C)OC(C)=O)c1C2=O` (configuration not stated), the growth inhibition in assay [1] was 90.8% (active); in assay [2], 93.4% (active); in assay [3] it was 92.5% (active); in assay [4], 91.9% (active); in assay [5], 91.7% (active); in assay [6], 91.3% (active).

Take `Nc1ccccc1NC(=O)c1nc2ccccc2[nH]1`: the growth inhibition in assay [1] was 1.55%; in assay [2] it was 15.2%; in assay [3] it was 19.6%; in assay [4] it was 6%; in assay [5], 7.8%; in assay [6], 4.5%.

As for `Oc1ccc(Cl)c2cccnc12`, the growth inhibition is 98.9% (active) in assay [1]; 99.5% (active) in assay [2]; 99.2% (active) in assay [3]; 97.8% (active) in assay [4]; 99.3% (active) in assay [5]; 97.7% (active) in assay [6].

As to `NCC(O)COCc1ccccc1` (configuration not stated), the growth inhibition in assay [1] is -16.1%; in assay [2], -24.4%; in assay [3], -1.65%; in assay [4], -28.1%; in assay [5], -1.6%; in assay [6], -0.35%.

As for `CC(N=C(N)N)C(=O)O` (configuration not stated), the growth inhibition is -11.9% in assay [1]; 9.1% in assay [2]; 0.15% in assay [3]; -12.5% in assay [4]; 5.3% in assay [5]; 14% in assay [6].

Take `C1=CC(c2ccccc2)=C(c2ccccc2)C(c2ccccc2)C(c2ccccc2)=C1` (configuration not stated): the growth inhibition in assay [1] was 18.2%; in assay [2], 1.95%; in assay [3], 13.2%; in assay [4], 26.9%; in assay [5] it was -1.05%; in assay [6], 11.8%.

Turning to `CCOC(=O)CCC(C)=O`, the growth inhibition in assay [1] was 22.8%; in assay [2] it was 11.2%; in assay [3], 14.9%; in assay [4] it was 20.5%; in assay [5], 14.7%; in assay [6], 11%.

As to `COC(=O)CC(c1ccccc1)N1CCOCC1` (configuration not stated), the growth inhibition in assay [1] was -12.3%; in assay [2], 19.4%; in assay [3] it was -10.2%; in assay [4] it was -20.4%; in assay [5] it was 7.35%; in assay [6] it was 12.8%.

As for `O=c1oc2c(Cl)cc(Cl)cc2cc1-c1nc2ccccc2[nH]1`, the growth inhibition is 29.1% in assay [1]; 38.2% in assay [2]; 15.6% in assay [3]; 9.65% in assay [4]; 14.1% in assay [5]; 12.6% in assay [6].

For the compound `CCOC(=O)CCC(NC(=O)C(N)c1ccc([N+](=O)[O-])cc1)C(=O)NC(CCC(=O)OCC)C(=O)OCC` (configuration not stated), the growth inhibition is -5.4% in assay [1]; -7.5% in assay [2]; 1.2% in assay [3]; 0.5% in assay [4]; -2.55% in assay [5]; 4.55% in assay [6].

In the case of `CO[C@@H]1[C@@H](OC2OC(C)C(OC3CC(C)(O)C(OC(=O)CC(C)C)C(C)O3)C(N(C)C)C2O)[C@@H](CC=O)C[C@@H](C)C(=O)/C=C/C2O[C@H]2C[C@@H](C)OC(=O)C[C@H]1OC(C)=O` (some centres not stated), the growth inhibition in assay [1] was 4.1%; in assay [2], -22.6%; in assay [3], 4.75%; in assay [4], 8.95%; in assay [5], -14.3%; in assay [6] it was 17.3%.

Regarding `C[C@]12CCC[C@H](O)[C@H]1O2`, the growth inhibition in assay [1] was -6.45%; in assay [2], 3.25%; in assay [3], -16.1%; in assay [4] it was 0.55%; in assay [5], 0.5%; in assay [6], -10.2%.

Take `CS(=O)(=O)C1CCCCC1SC#N` (configuration not stated): the growth inhibition is -5.1% in assay [1]; -16.7% in assay [2]; -14.5% in assay [3]; -19% in assay [4]; 4.1% in assay [5]; 3.45% in assay [6].

As to `Cc1ccccc1N=Nc1c(C)nc(N)nc1-c1ccccc1`, the growth inhibition in assay [1] is 1%; in assay [2] it was 8.6%; in assay [3] it was 6.2%; in assay [4], -12.6%; in assay [5], -14.5%; in assay [6], 12.2%.

In the case of `C[C@]1(CO)CCC[C@@]2(C)C1CC[C@H]1CC3C[C@]12CC[C@]3(C)O` (some centres not stated), the growth inhibition is 47.2% in assay [1]; 8% in assay [2]; 41.2% in assay [3]; 28.4% in assay [4]; 32.6% in assay [5]; 54.3% in assay [6].

Take `O=C(COc1cccc(Cl)c1)Nc1ccc(C(=O)CCl)cc1`: the growth inhibition in assay [1] was 23.9%; in assay [2] it was 49.5%; in assay [3], 35.9%; in assay [4] it was 11.8%; in assay [5], 47%; in assay [6] it was 44.5%.

Take `COC(=O)[C@H](Cc1ccccc1)NP(=O)(OCCC#N)OCC1OC(n2cc(C)c(=O)[nH]c2=O)CC1N=[N+]=[N-]` (some centres not stated): the growth inhibition in assay [1] was 0.95%; in assay [2], -13.1%; in assay [3], -19.3%; in assay [4], -20%; in assay [5], -19.9%; in assay [6], -35.8%.

For the compound `CCCC(Sc1nc(N)nc2nc[nH]c12)C(=O)O` (configuration not stated), the growth inhibition in assay [1] is -18.7%; in assay [2], -10.2%; in assay [3], -26.3%; in assay [4], -24.3%; in assay [5] it was -29%; in assay [6] it was 4.9%.

With `O=[N+]([O-])c1ccccc1C=Nc1ccccc1O`, the growth inhibition in assay [1] is 56.4%; in assay [2] it was 44.5%; in assay [3] it was 52.8%; in assay [4], 24.9%; in assay [5] it was 75% (active); in assay [6], 66%.

As to `CC1C2c3ccccc3C(c3ccccc32)C1CN1C(CCO)COC1c1ccccc1` (configuration not stated), the growth inhibition in assay [1] was 4.05%; in assay [2] it was 8.9%; in assay [3], -3.25%; in assay [4], -1.75%; in assay [5], 1.4%; in assay [6] it was 7.6%.

Take `O=C1NC(N2CCCCC2)=N/C1=C\c1ccc(Cl)cc1`: the growth inhibition in assay [1] was -7.5%; in assay [2], -7%; in assay [3], 2.4%; in assay [4] it was 7.55%; in assay [5], -12.3%; in assay [6], -38.5%.

For the compound `O=C(COc1ccc(Cl)cc1)NCCOC(=O)COc1ccc(Cl)cc1`, the growth inhibition was 37.5% in assay [1]; 20.4% in assay [2]; 12.2% in assay [3]; 18.2% in assay [4]; 21.3% in assay [5]; 52.3% in assay [6].

Consider `O=C(OC(C[n+]1ccccc1)c1ccccc1)c1ccccc1` (configuration not stated), for which the growth inhibition in assay [1] is -0.55%; in assay [2] it was -0.9%; in assay [3] it was 4.5%; in assay [4], 14.5%; in assay [5], -6.4%; in assay [6] it was 34%.

Consider `CC(=O)OCC1OC(n2c(Br)nc3c2c(=O)n(C)c(=O)n3C)C(OC(C)=O)C1OC(C)=O` (configuration not stated), for which the growth inhibition in assay [1] is -19.9%; in assay [2] it was -1.3%; in assay [3], -14.3%; in assay [4], -7.95%; in assay [5], -0.95%; in assay [6], 0.25%.

Regarding `[C-]#[N+]C1(c2ccccc2)C2CC3CC(C2)CC1C3` (configuration not stated), the growth inhibition in assay [1] was -1.7%; in assay [2], -7.05%; in assay [3] it was -4.35%; in assay [4] it was -16.9%; in assay [5] it was -4.25%; in assay [6], 9.35%.

In the case of `CS(=O)(=O)OC1C(OCc2ccccc2)OC(CO)C(O)C1O` (configuration not stated), the growth inhibition in assay [1] was -6.1%; in assay [2] it was 2.15%; in assay [3] it was -10.1%; in assay [4], -55.6%; in assay [5], -1.6%; in assay [6], 0.55%.

For the compound `CCCCCC/C(CC(=O)CCC(=O)NCCc1ccccc1)=N\Nc1ccc([N+](=O)[O-])cc1[N+](=O)[O-]`, the growth inhibition is -0.2% in assay [1]; 14.9% in assay [2]; -35.5% in assay [3]; 34.2% in assay [4]; 11.9% in assay [5]; -1.7% in assay [6].

As to `CSc1cnn(-c2ccccc2)[n+]1[O-]`, the growth inhibition in assay [1] was 3.8%; in assay [2] it was -1.3%; in assay [3] it was -7.15%; in assay [4], -42.5%; in assay [5] it was -1.75%; in assay [6], -0.85%.

Take `CC1CCC(C(C)C)C(OC2(c3ccccc3)OC(=O)c3ccccc32)C1` (configuration not stated): the growth inhibition is 23.7% in assay [1]; -5.7% in assay [2]; 15.4% in assay [3]; 8.55% in assay [4]; 8.65% in assay [5]; 16.4% in assay [6].

With `COc1cc(C(=O)C/C(CCC(=O)Nc2ccc(Cl)cc2Cl)=N/NC(=O)C(N)=O)ccc1O`, the growth inhibition in assay [1] is -12.8%; in assay [2], -2.45%; in assay [3], -34.8%; in assay [4] it was 22.4%; in assay [5], -1.45%; in assay [6], -20.4%.
